The values that follow come from PubChem BioAssay (NCATS).

Assay [1] deals with Tumor necrosis factor (Homo sapiens) (UniProt P01375). The experiment in a line: qHTS assay to identify small molecules that stimulate Tumor Necrosis Factor-alpha (TNF-alpha) secretion (AID 651757; active = well fitted curve in the direction sought with a large enough effect in the signal ratio; the % refers to the signal ratio; note: 0% is about no effect). A digest of the protocol: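 Using 3000 THP-1 cells per well, compounds and controls were applied for 17 hrs at 37 C. Detection followed with two labeled anti-TNF-alpha antibodies (cryptate donor, XL665 acceptor) for 3 hr at room temperature, measured by TR-FRET.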

Assay [2] can be described thus: qHTS assay for environmental chemicals that activate the Aryl hydrocarbon Receptor (AhR) signaling pathway (AID 651777). For activation: % of control where 0% means no effect. Note: nearly all actives have a fitted effect of over 15% in size. Note: potency is the fitted concentration of half-maximal effect. To be noted: 1A2-DRE human hepatoma cells, luciferase, 24 h; activation: hits give high values. A digest of the protocol:
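Following a 24 hr incubation with test chemicals at 37 C and 5% CO2, 1A2-DRE human hepatoma cells received One-Glo reagent; after 30 min at room temperature, luciferase output reflected CYP1A2 induction via AhR.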

For assay [3], the target named is Peroxisome proliferator-activated receptor alpha (Homo sapiens) (UniProt Q07869). The experiment in a line: qHTS assay for small molecule agonists of the peroxisome proliferator-activated receptor alpha (PPARalpha) signaling pathway (AID 651778). Note: % of control where 0% means no effect. To be noted: PathHunter PPARalpha complementation, chemiluminescence, 6 h; hits give high values. Summed up:
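Cells plated at 2,000/well and held overnight at 37 C, 5% CO2, then compound added by pin tool for 6 hr; after PathHunter detection reagent and 60 min at room temperature, chemiluminescence from enzyme complementation was read.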

Assay [4] addresses Nuclear receptor ROR-gamma (Homo sapiens) (UniProt P51449). The assay is described as follows: qHTS assay for small molecule antagonists of the retinoid-related orphan receptor gamma (ROR-gamma) signaling pathway (AID 651802).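 Note: luciferase reporter luminescence driven by ROR response element; series mostly up to about 92 µM; % is set by controls: 0 for no effect and ±100 for the full control effect; nearly all actives have a fitted effect of over 60% in size.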 A digest of the protocol: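 Doxycycline-induced reporter activity in engineered CHO cells (TET-inducible ROR, RORE-LUC) was measured by luminescence after 16hr compound exposure at 37C.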

A short description of assay [5]: qHTS assay for small molecule agonists of the antioxidant response element (ARE) signaling pathway measured by Nrf2-dependant transcriptional activity (AID 720636; active = well fitted curve in the direction sought with a large enough effect in the repeat runs; an effect the other way counts as inactive or inconclusive;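 note: HepG2 cells with an ARE-driven luciferase reporter; % of control where 0% means no effect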). Summed up: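 ONE-Glo luminescence, read 30 min after reagent addition at room temperature, reflected ARE reporter activity in HepG2 cells that had been incubated with compound for 16 hr at 37 C in 1% dialyzed FBS.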

Assay [6] can be described thus: qHTS assay for small molecule antagonists of the retinoid-related orphan receptor gamma (ROR-gamma) signaling pathway - cell viability counter screen (AID 720652; active = well fitted curve in the direction sought with a large enough effect in the repeat runs; an effect the other way counts as inactive or inconclusive;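 note: series mostly up to about 92 µM; compound exposure lasted 16 hr before ATP read; % is set by controls: 0 for no effect and ±100 for the full control effect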). Summed up:
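ATP-based viability readout in the ROR-gamma reporter CHO cells after 16 hr compound exposure under doxycycline induction.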

The nature of assay [7]: qHTS assay for small molecule agonists of the antioxidant response element (ARE) signaling pathway measured by Nrf2-dependant transcriptional activity - cell viability counter screen (AID 720653; active = well fitted curve in the direction sought with a large enough effect in the repeat runs; an effect the other way counts as inactive or inconclusive; note: % is set by controls: 0 for no effect and ±100 for the full control effect). Conditions: ARE-bla HepG2 viability, CellTiter-Glo ATP luminescence, 16 h; hits give low values. A digest of the protocol:
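ARE-bla HepG2 cells (2,000/well) rested 5 hrs at 37C/5% CO2, then exposed to compounds in DMSO for 16 hrs. Viability was read in the same wells as intracellular ATP by luminescence, 30 min at room temperature after reagent addition.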

Assay [8] in a line: qHTS assay for cell viability of HEK293 cells (AID 743288). Note: % is set by controls: 0 for no effect and ±100 for the full control effect; nearly all actives have a fitted effect of over 50% in size. Conditions: ATP luminescence (CellTiter-Glo), 18 h, hits give low values. A digest of the protocol:
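Steps: plate 2,000 parental HEK293 cells per well; incubate ≥5 h, 37 C; add compounds in DMSO; incubate 18 h, 37 C; add CellTiter-Glo; wait 30 min at room temperature; read luminescence.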

Assay [9] in a line: qHTS assay for cell viability of the p53RE-bla HCT-116 cell line (AID 743292). Note: % is set by controls: 0 for no effect and ±100 for the full control effect; nearly all actives have a fitted effect of over 55% in size. Summed up: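 After plating at 4,000 cells per well and a 5 h rest at 37 C, HCT-116 cells carrying p53RE-bla received test chemicals in DMSO. Sixteen hours later at 37 C, CellTiter-Glo was added and luminescence recorded following 30 min at room temperature.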
The target in assay [10] is Nuclear receptor subfamily 1 group I member 2 (Rattus norvegicus) (UniProt Q9R1A7). The experiment in a line: qHTS assay for small molecule activators of the rat pregnane X receptor (rPXR) signaling pathway (AID 651751; call rule not given here; note: 0% is about no effect). To be noted: rPXR reporter cells, luciferase (One-Glo), 24 h.
Assay [11] is described as follows: qHTS assay for small molecule activators of the human pregnane X receptor (PXR) signaling pathway (AID 720659; call rule not given here; note: 0% is about no effect).
Assay [12] can be described thus: qHTS assay for small molecule disruptors of the mitochondrial membrane potential - 5 hr assay (AID 651755; calls by dose curve; note: % is set by controls: 0 for no effect and ±100 for the full control effect; nearly all actives have a fitted effect of over 40% in size). A digest of the protocol: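 Seed HepG2 overnight, add compound, incubate 5 hr at 37C and 5% CO2, stain 30 min with Mito-MPS, then measure monomer (490/535 nm) and aggregate (540/590 nm) fluorescence.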
Assay [13] can be described thus: qHTS assay for small molecule disruptors of the mitochondrial membrane potential - 1 hr assay (AID 651754; calls by dose curve; note: % is set by controls: 0 for no effect and ±100 for the full control effect; nearly all actives have a fitted effect of over 35% in size). A digest of the protocol: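 In this qHTS format, a 1 hr compound treatment of HepG2 cells precedes Mito-MPS staining, and membrane potential is judged from aggregate (red) against monomer (green) fluorescence intensity.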
Assay [14] in a line: qHTS assay to identify small molecules that stimulate interleukin-8 (IL-8) secretion (AID 651758; active = well fitted activation curve with a large enough effect in the signal ratio; the % refers to the signal ratio; note: 0% is about no effect). A digest of the protocol:
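Quantitative HTS in THP-1 monocytic cells at 2000 cells per well, with 16 hrs compound incubation at 37 C. IL-8 in the medium was then quantified by HTRF immunoassay, read after 1-3 hrs at room temperature.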

Values without a mark were called inactive. Records with an inconclusive call do not appear. Activity calls are given as the source filed them. Unless noted, calls come from the whole dose curve; as a rule, active = well fitted curve in the direction sought with a large enough effect; inconclusive = small, poorly fitted or top-dose-only effect, or another doubt; inactive = no such curve, though single readings can be large; an effect the other way counts as inactive or inconclusive.

Sequence of Tumor necrosis factor (Homo sapiens) (P01375 whole entry, looked up): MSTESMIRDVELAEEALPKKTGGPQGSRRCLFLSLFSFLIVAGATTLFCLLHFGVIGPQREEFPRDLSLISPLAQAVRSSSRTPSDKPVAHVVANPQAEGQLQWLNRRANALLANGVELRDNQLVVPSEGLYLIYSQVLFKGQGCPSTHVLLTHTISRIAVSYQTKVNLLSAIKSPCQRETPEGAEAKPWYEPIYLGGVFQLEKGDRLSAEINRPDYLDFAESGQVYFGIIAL
Sequence of Peroxisome proliferator-activated receptor alpha (Homo sapiens) (Q07869 whole entry, looked up): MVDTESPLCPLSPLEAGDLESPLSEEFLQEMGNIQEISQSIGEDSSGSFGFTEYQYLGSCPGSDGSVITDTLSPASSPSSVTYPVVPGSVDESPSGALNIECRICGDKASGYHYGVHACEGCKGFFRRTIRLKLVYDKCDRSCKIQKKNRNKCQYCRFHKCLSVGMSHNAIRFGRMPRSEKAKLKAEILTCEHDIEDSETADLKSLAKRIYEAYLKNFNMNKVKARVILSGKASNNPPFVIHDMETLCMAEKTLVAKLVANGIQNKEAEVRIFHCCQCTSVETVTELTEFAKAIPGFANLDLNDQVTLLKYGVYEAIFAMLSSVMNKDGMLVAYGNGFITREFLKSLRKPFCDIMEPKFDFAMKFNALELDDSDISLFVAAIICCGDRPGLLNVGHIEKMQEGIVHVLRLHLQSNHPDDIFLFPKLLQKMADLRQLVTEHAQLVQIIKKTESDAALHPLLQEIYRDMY
Sequence of Nuclear receptor subfamily 1 group I member 2 (Rattus norvegicus) (Q9R1A7 whole entry, looked up): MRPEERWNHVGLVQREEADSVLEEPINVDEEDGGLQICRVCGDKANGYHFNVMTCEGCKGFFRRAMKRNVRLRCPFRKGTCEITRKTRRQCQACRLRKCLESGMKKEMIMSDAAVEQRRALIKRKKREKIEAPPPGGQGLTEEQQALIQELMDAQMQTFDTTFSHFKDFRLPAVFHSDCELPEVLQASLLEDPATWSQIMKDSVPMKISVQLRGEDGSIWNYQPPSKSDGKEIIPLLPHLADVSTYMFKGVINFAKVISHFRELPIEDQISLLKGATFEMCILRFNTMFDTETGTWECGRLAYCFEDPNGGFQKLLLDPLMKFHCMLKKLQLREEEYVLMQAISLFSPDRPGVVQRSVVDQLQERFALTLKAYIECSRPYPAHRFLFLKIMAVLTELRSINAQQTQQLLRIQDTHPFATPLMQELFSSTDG
Sequence of Nuclear receptor ROR-gamma (Homo sapiens) (P51449 whole entry, looked up): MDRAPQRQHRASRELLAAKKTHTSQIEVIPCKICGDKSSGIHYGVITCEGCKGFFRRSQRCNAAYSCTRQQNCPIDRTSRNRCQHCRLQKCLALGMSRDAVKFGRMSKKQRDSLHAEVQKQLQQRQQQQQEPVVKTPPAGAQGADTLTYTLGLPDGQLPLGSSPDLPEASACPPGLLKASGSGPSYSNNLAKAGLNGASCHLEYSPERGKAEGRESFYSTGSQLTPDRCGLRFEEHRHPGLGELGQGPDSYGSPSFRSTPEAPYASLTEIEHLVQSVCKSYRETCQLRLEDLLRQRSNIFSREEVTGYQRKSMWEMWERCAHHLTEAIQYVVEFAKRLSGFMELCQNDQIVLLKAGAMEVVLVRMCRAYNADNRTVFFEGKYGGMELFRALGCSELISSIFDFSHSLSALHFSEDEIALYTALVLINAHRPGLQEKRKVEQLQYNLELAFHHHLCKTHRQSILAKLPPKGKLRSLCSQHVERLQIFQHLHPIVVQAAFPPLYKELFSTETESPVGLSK

Consider `Nc1cccc(O)c1`, for which the Potency result in [1], in assay [4], in assay [6] and in assay [9] was “inactive” throughout. Further, the activation in [2] was 2.45%. Moreover, the max response is 0.244% in [3], -0.321% in assay [7], 2.15% in [8] and -3.29% in assay [10]. Also, the result in assay [5] and in [11] was inactive.
Turning to `C=C(C)C(=O)OC`, the Potency result in assay [12], in assay [1], in assay [4], in assay [6] and in [9] was “inactive” in each case. The activation in assay [2] was 0.279%. Further, the max response is 0.595% in assay [3], 4.29% in assay [7], 0.0882% in assay [8] and 2.17% in assay [10]. The compound was called inactive in assay [5] and in assay [11].
With `N#CCc1ccccc1[N+](=O)[O-]`, the Potency entry in assay [12], in assay [1], in [4], in [6] and in [9] was “inactive” throughout. Further, the activation in [2] was 4.16%. Also, the compound was classed as inactive in assay [5]. Moreover, the max response is 3.79% in [7], -6.51% in assay [8] and 8.31% in [10].
In the case of `CCCC(Cl)CCCC(Cl)CCC(Cl)CCC(Cl)CCC(Cl)CCCC(Cl)CCC` (stereo not given), the Potency entry in assay [12], in assay [1], in assay [4], in assay [6] and in assay [9] was “inactive” throughout. The activation in [2] was -0.261%. Moreover, the max response in [3] is -3.72%; in assay [7], -6.05%; in assay [8] it was 8.25%; in assay [10] it was 2.04%. The compound was classed as inactive in [5] and in assay [11].
On to `O=C(O)c1ccc(CO)o1`, for which the Potency result in assay [13], in assay [12], in [1], in assay [4], in [6] and in [9] was “inactive” in each case. Besides, the activation in assay [2] was -0.734%. The figures for the max response in assay [3], in [7] and in [8] were 15%, -10.4% and 11.8%, respectively. For the same compound, the outcome in assay [5] and in assay [11] was inactive.
Take `OCCO`: the Potency entry in [13], in assay [12], in assay [1], in [6] and in assay [9] was “inactive” in each case. In assay [2], the activation was 0.215%. The max response in [3] was -4.04%; in [7], -3.22%; in [8], -10.8%. The outcome in [5] was inactive.
As to `COc1ccc(N=[N+]([O-])c2ccc(OC)cc2)cc1`, the Potency entry in assay [13], in assay [12] and in [9] was “inactive” throughout. Further, the Potency in [2] was 1120 nM (active). Also, the max response was -3.57% in [3], -28.6% in assay [7] and -5.78% in [8].
Take `Oc1cccc(Nc2ccccc2)c1`: the activation in [2] is 4.89%. Moreover, the max response in [3] was -0.0901%; in assay [7], -2.76%; in [8], 2.73%; in assay [10], 5.07%. In addition, the Potency result in assay [4], in assay [6] and in assay [9] was “inactive” each time. Besides, the result in assay [5] and in assay [11] was inactive.
Turning to `Nc1ccc(Cl)cc1[N+](=O)[O-]`, the Potency result in [1] and in assay [9] was “inactive” throughout. The activation in [2] is 1.69%. The max response in assay [3] is -2.8%; in [7], 0.225%; in assay [8], -4.72%; in assay [10], 1.08%. For the same compound, the outcome in [5] and in assay [11] was inactive.
Turning to `CCOc1cc(OCC)c(C(C)=O)cc1OCC`, the Potency result in assay [13], in [12], in [1], in assay [14], in assay [4] and in assay [6] was “inactive” throughout. The Potency result in assay [9] is “inactive”. For the same compound, the activation in assay [2] was 3.71%. Besides, the values for the max response in assay [3], in [7] and in [8] were 0.501%, 3.21% and 0.327%, respectively. In addition, in assay [5], the compound was called inactive.
